{"source": "PubChem BioAssay AID652040", "about": "(Broad Institute, 2013)", "note": "Measured potencies and affinities stand elsewhere. Active and inactive are the calls of the source.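 The calls were made as follows: active = falling luciferase signal whose fitted half-maximal concentration is at most twice the top tested dose; inconclusive = flat inhibition between 30 and 70% or a poor curve fit; inactive = the rest.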"}
{"assay": "off-target signal loss in HeLa-CEM21 co-culture – HeLa F-luc CTL cells, cherry-picked, counter-screen for HIV-1 Env fusion inhibitor project, dose response (AID 652040);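 also: more negative values mean stronger loss of luciferase signal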", "settings": "HeLa-F-luc CTL cells with CEM21, firefly luciferase counterscreen; series mostly up to 35 µM"}
{"molecule": "Cc1nc2ccc(NC(=O)c3cc(S(=O)(=O)N(C)c4ccccc4)ccc3Cl)cc2s1", "outcome": "inactive"}
{"molecule": "CCCCS(=O)(=O)N1CCN(C(=O)C(=O)c2cccc(C(F)(F)F)c2)CC1", "outcome": "inactive"}
{"molecule": "COc1ccc(NC(=O)C2(C)CCN2Cc2ccccc2OC(F)F)cc1OC", "note": "(centres undefined)", "outcome": "inactive"}
{"molecule": "O=C(Cc1ccc(Cl)cc1Cl)Nc1ccncc1", "outcome": "inactive"}
{"molecule": "Nc1ccc(S(=O)(=O)c2ccc(N3CCOCC3)c(N)c2)cc1", "outcome": "inactive"}
{"molecule": "CCNc1ncnc2c1cnn2C1CCCO1", "note": "(centres undefined)", "outcome": "inactive"}
{"molecule": "O=C(CNC(=O)c1cccc(-n2cccc2)c1)Nc1ccccc1Br", "outcome": "inactive"}
{"molecule": "O=C(CN1CCN(Cc2ccc(Cl)cc2)C1=O)NCCCN1CCN(c2ccc(F)cc2)CC1", "outcome": "inactive"}
{"molecule": "Cc1onc(-c2ccccc2)c1C(=O)Nc1ccc(Br)cc1Cl", "outcome": "inactive"}
{"molecule": "O=C(Nc1cccc(C(F)(F)F)c1)c1ccc(Cn2cc(Br)cn2)o1", "outcome": "inactive"}
{"molecule": "Clc1ccc2c(c1)C(C1=NCCN1)c1ccccc1CS2", "note": "(centres undefined)", "outcome": "inactive"}
{"molecule": "CC1Cc2cc(-c3csc(NC(=O)Cc4cccs4)n3)ccc2N1S(C)(=O)=O", "note": "(centres undefined)", "outcome": "inactive"}
{"molecule": "c1csc(CNc2ncnc3sccc23)c1", "outcome": "inactive"}
{"molecule": "CC(C)(C)OC(=O)N1CCc2onc(-c3ccc(Br)cc3)c2C1=O", "outcome": "inactive"}
{"molecule": "Cc1ccc(C(=O)NCc2ccccn2)cc1S(=O)(=O)N1CCCCC1", "outcome": "inactive"}
{"molecule": "CC1(C(=O)NCc2ccc3c(c2)OCO3)CCN1Cc1csc2ccccc12", "note": "(centres undefined)", "outcome": "inactive"}
{"molecule": "COc1ccc(C(O)c2nc3ccccc3n2C)cc1OC", "note": "(centres undefined)", "outcome": "inactive"}
{"molecule": "Cc1sc2ncnc(N3CCN(S(=O)(=O)c4ccc(Br)cc4)CC3)c2c1C", "outcome": "inactive"}
{"molecule": "CCOc1ccc(NC2c3ccccc3C(=O)N2Cc2ccco2)cc1", "note": "(centres undefined)", "outcome": "inactive"}
